In experiment [1] the target is Glutathione peroxidase 1 (Homo sapiens) (UniProt P07203). Put plainly: Primary qHTS Assay for Inhibitors of Recombinant Selenoprotein Glutathione Peroxidase 1 (GPX1) (AID 1845191). Also: nearly all actives have a fitted effect of over 65% in size. As to activity, negative = inhibition: % is scaled to controls: 0 for no effect and ±100 for the full control effect. The method, boiled down:
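Recombinant GPX1 (10 nM final) was preincubated with compound for 30 min at room temperature, then reacted with 1 mM GSH, 0.5 mM CHP, 0.5 mM NADPH and 100 nM glutathione reductase; NADPH fluorescence (340/450 nm) was read at 0 and 15 min.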
Background: In qHTS, concentration-response curves come from the screen itself.

Experiment [2] has as its target Phospholipid hydroperoxide glutathione peroxidase GPX4 (Homo sapiens) (UniProt P36969). Put plainly: Primary qHTS Assay for Inhibitors of Recombinant Selenoprotein Glutathione Peroxidase 4 (GPX4) (AID 1845192). Also: nearly all actives have a fitted effect of over 65% in size. As to activity change, negative = inhibition: series mostly up to about 50 µM; % is scaled to controls: 0 for no effect and ±100 for the full control effect. In outline: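 GR-coupled readout: 100 nM GR, 1 mM GSH, 0.5 mM NADPH; NADPH fluorescence (ex 340/em 450 nm) read at t=0 and after 15 min RT. GPX4 200 nM, preincubated 30 min with compound; substrate 0.5 mM CHP.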

In experiment [3] the target is Luciferin 4-monooxygenase (Photinus pyralis) (UniProt P08659). Put plainly: Primary firefly luciferase (FLuc) qHTS assay for identification of artifact compounds. (AID 1845220). Also: nearly all actives have a fitted effect of over 60% in size.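 As to activity change, negative = inhibition: series mostly up to about 54 µM; plate controls were DMSO vehicle for no effect and no enzyme for full effect.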 The method, boiled down:
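In this counter-screen for luciferase artifacts, test compounds met substrate (10 uM each luciferin and ATP) before 10 nM enzyme started the reaction. Light output was measured 5 min later.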

Experiment [4] can be described thus: Primary fluorescence-based thiol-reactive (MSTI) qHTS assay for identification of artifact compounds. (AID 1845221). Also: nearly all actives have a fitted effect of over 65% in size. Also: potency is read from the fitted curve at half-maximal effect.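 As to activity change, negative = thiol reactive: series mostly up to about 54 µM; thiol-reactive compounds lower the probe fluorescence signal.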 In outline:
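qHTS titration of compound; 4 uM MSTI, PBS pH 7.4, 2% DMSO; 1 h RT, dark; fluorescence 525/598 nm; normalized to Acetyl-MSTI and MSTI; 4-parameter Hill fit.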

For experiment [5], the system named is Nanoluciferase (engineered Oplophorus gracilirostris luciferase). Put plainly: Primary Nanoluciferase (NLuc) qHTS assay for identification of artifact compounds. (AID 1845222).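 Also: NLuc secreted into diluted conditioned medium of S16 cells; series mostly up to about 54 µM; 0% = DMSO and -100% = no enzyme.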 The method, boiled down: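 Using secreted nanoluciferase in S16 culture medium (0.22 um filtered, 1:55 dilution), compounds were preincubated 15 min at RT. Signal was generated with Nano-Glo reagent (1:100) over 5 min.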

Experiment [6] is described as follows: Primary redox qHTS assay for identification of artifact compounds. (AID 1845223).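 Also: 0% = DMSO and 100% = reference compound.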 In outline: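 Amplex Red (25 uM) and HRP (250 mU/mL) in HBSS, with compounds for 15 min, then 250 uM DTT for 30 min, room temperature, dark. Fluorescence 525/598 nm read; normalized to DMSO and 10 uM DA3003; Hill fit.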

The record followed here is PubChem BioAssay (NCATS).

Unmarked numbers belong to inactive results. Results filed as inconclusive are left out. The source made the active and inactive calls. Calls follow the shape of the dose curve; as a rule, active = well fitted curve in the direction sought with a large enough effect; inconclusive = small, poorly fitted or top-dose-only effect, or another doubt; inactive = no such curve, though single readings can be large; an effect the other way counts as inactive or inconclusive.

Chain of Phospholipid hydroperoxide glutathione peroxidase GPX4 (Homo sapiens) (P36969 whole entry, looked up): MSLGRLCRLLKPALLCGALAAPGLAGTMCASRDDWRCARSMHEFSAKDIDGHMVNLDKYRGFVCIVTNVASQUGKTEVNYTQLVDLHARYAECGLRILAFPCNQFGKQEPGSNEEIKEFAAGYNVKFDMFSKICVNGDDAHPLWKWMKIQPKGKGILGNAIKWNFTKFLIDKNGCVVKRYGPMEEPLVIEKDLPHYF
Chain of Glutathione peroxidase 1 (Homo sapiens) (P07203 whole entry, looked up): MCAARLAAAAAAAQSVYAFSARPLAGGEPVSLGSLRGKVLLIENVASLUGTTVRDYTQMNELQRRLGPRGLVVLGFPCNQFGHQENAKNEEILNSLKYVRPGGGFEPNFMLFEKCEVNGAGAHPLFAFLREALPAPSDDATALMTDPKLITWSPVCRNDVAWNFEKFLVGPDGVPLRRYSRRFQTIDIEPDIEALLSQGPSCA

On to `O=C(O[C@@H]1O[C@H](CO)[C@@H](O)[C@H](O)[C@H]1O)c1ccccc1`, for which the Potency entry in experiment [1], in experiment [2], in experiment [3], in experiment [5] and in experiment [6] was “inactive” throughout. Further, the Potency in experiment [4] was 23.8 µM (active).
Regarding `O=C(OCC1=CC(Cl)C(O)C(OC(=O)c2ccccc2)C1O)c1ccccc1` (stereo not given), the Potency result in experiment [1], in experiment [2], in experiment [3], in experiment [4], in experiment [5] and in experiment [6] was “inactive” in each case.
On to `COc1ccc(OC2OC(CO[C@@H]3O[C@@H](C)[C@H](O)[C@@H](O)[C@H]3O)C(O)C(O)C2O)cc1OC` (stereo not given in full), for which the Potency result in experiment [1], in experiment [2], in experiment [3], in experiment [5] and in experiment [6] was “inactive” in each case. The Potency in experiment [4] was 2.32 µM (active).
With `C[C@@H](NC(=O)c1cc(C(=O)N[C@@H](Cc2ccccc2)[C@H](O)CNC2CC2)cc(N(C)S(C)(=O)=O)c1)c1ccccc1`, the Potency entry in experiment [1], in experiment [2], in experiment [3], in experiment [4], in experiment [5] and in experiment [6] was “inactive” throughout.
Regarding `COc1ccccc1N1CCN(CCCCNC(=O)c2ccc(-c3cscn3)cc2)CC1`, the Potency result in experiment [1], in experiment [2], in experiment [3], in experiment [4], in experiment [5] and in experiment [6] was “inactive” throughout.
As to `COc1cc(O)cc(C)c1C(=O)OC1C(CO)OC(n2ccc(=O)[nH]c2=O)C1OC(C)=O` (stereo not given), the Potency result in experiment [1], in experiment [2], in experiment [3], in experiment [5] and in experiment [6] was “inactive” in each case. In addition, the Potency in experiment [4] is 9.22 µM (active).
Regarding `C[C@@H]1O[C@@H](O[C@H]2[C@H](O[C@H]3[C@H](O[C@H]4CC[C@@]5(C)C(CC[C@]6(C)C5CC=C5[C@@H]7CC(C)(C)C[C@@H](O)[C@]7(C)CC[C@]56C)[C@@]4(C)CO)O[C@H](C(=O)O)[C@@H](O)[C@@H]3O)O[C@H](C(=O)O)[C@H](O)[C@@H]2O)[C@H](O)[C@H](O)[C@H]1O` (stereo not given in full), the Potency result in experiment [1] and in experiment [2] was “inactive” each time. Also, in experiment [3], the activity change, negative = inhibition is 0.9% [at 11.6 µM]. In experiment [4], the activity change, negative = thiol reactive was 68.8% [at 11.5 µM]. Moreover, in experiment [5], the activity, negative = inhibition was 0% [at 11.6 µM]. The redox activity (% of DA3003) in experiment [6] is -2.66% [at 11.5 µM].
For the molecule `O=C(OC1C=C(CO)C2C(OC3OC(CO)C(O)C(O)C3O)OC=CC12O)c1ccc(O)cc1` (stereo not given), the Potency entry in experiment [1], in experiment [2], in experiment [3], in experiment [5] and in experiment [6] was “inactive” each time. In experiment [4], the Potency is 3.27 µM (active).
On to `CCCN1CCC[C@@H](c2cccc(S(C)(=O)=O)c2)C1`, for which the Potency entry in experiment [1], in experiment [2], in experiment [3], in experiment [4], in experiment [5] and in experiment [6] was “inactive” each time.
With `NC[C@@H]1O[C@@H](O[C@@H]2[C@@H](O[C@@H]3O[C@H](CO)[C@@H](O)[C@H]3O)[C@H](O)[C@@H](N)C[C@H]2N)[C@@H](N)[C@H](O)[C@H]1O`, the Potency entry in experiment [1] and in experiment [2] was “inactive” each time. In addition, the outcome in experiment [3] was “inactive [at 11.6 µM]”. The activity change, negative = thiol reactive in experiment [4] was -13.5% [at 11.5 µM]. In experiment [5], the activity, negative = inhibition is 0% [at 11.6 µM]. Besides, the redox activity (% of DA3003) in experiment [6] is -8.2% [at 11.5 µM].
Regarding `C/C(=C\CC[C@H](CO)[C@@H]1CC[C@]2(C)C3=C(CC[C@@]12C)[C@@]1(C)CCC(=O)C(C)(C)C1CC3)C(=O)O` (stereo not given in full), the Potency result in experiment [1], in experiment [2], in experiment [3], in experiment [4], in experiment [5] and in experiment [6] was “inactive” each time.
For `O=C(/C=C/c1ccc(O)cc1)O[C@H]1[C@H](OC2CCCCC2O)O[C@H](CO)[C@@H](O)[C@@H]1O` (stereo not given in full), the Potency entry in experiment [1], in experiment [2], in experiment [3], in experiment [5] and in experiment [6] was “inactive” throughout. Moreover, the Potency in experiment [4] was 4.12 µM (active).
For `Nc1ncnc2c1c(COc1cccc(Cl)c1)nn2C1CCOCC1`, the Potency entry in experiment [1], in experiment [2], in experiment [3], in experiment [4], in experiment [5] and in experiment [6] was “inactive” throughout.
In the case of `C=C(C)C1CCC2(C(=O)OC3OC(COC4OC(CO)C(O)C(O)C4O)C(OC4OC(C)C(O)C(O)C4O)C(O)C3O)CCC3(C(=O)O)C(CCC4C5(C)CCC(=O)C(C)(C)C5CCC43C)C12` (stereo not given), the Potency entry in experiment [1] and in experiment [2] was “inactive” in each case. Moreover, the outcome in experiment [3] was “inactive [at 11.6 µM]”. Also, in experiment [4], the activity change, negative = thiol reactive was 183% [at 11.5 µM]. Moreover, the activity, negative = inhibition in experiment [5] is 3.95% [at 11.6 µM]. Also, in experiment [6], the redox activity (% of DA3003) is 7.53% [at 11.5 µM].
For the molecule `COC(=O)C1C(c2ccc(O)cc2)C(C(=O)O)C1c1ccc(O)cc1` (stereo not given), the Potency entry in experiment [1], in experiment [2], in experiment [3], in experiment [4], in experiment [5] and in experiment [6] was “inactive” throughout.
For the molecule `OC[C@H]1O[C@@H](Oc2cc(O)cc(-c3cc4ccc(O[C@@H]5O[C@H](CO)[C@@H](O)[C@H](O)[C@H]5O)cc4o3)c2)[C@H](O)[C@@H](O)[C@@H]1O`, the Potency entry in experiment [1], in experiment [2], in experiment [3], in experiment [5] and in experiment [6] was “inactive” in each case. For the same molecule, in experiment [4], the Potency was 10.3 µM (active).
With `CCCCC(=O)N1c2ccccc2NC2=C(C(=O)CCC2)C1c1ccccc1Cl` (stereo not given), the Potency entry in experiment [1], in experiment [2], in experiment [3], in experiment [4], in experiment [5] and in experiment [6] was “inactive” throughout.
Take `C/C(=C\CCC(C)C1CC(O)C2(C)C3CCC4C(C)(C)C(OC5OCC(O)C(O)C5O)CCC45CC35CC(O)C12C)C(=O)O` (stereo not given): the Potency result in experiment [1], in experiment [2], in experiment [3], in experiment [4], in experiment [5] and in experiment [6] was “inactive” each time.
On to `COc1cc(/C=C/C(=O)O[C@@H]2O[C@H](CO)[C@@H](O)[C@H](O)[C@H]2O)ccc1O`, for which the Potency result in experiment [1], in experiment [2], in experiment [3], in experiment [5] and in experiment [6] was “inactive” throughout. Further, in experiment [4], the Potency was 4.65 µM (active).
With `COc1cc(C2Oc3c(OC)cc(/C=C/C(=O)OC4CC(O)(C(=O)O)CC(O)C4O)cc3C2CO)ccc1O` (stereo not given), the Potency result in experiment [1], in experiment [2], in experiment [3], in experiment [4], in experiment [5] and in experiment [6] was “inactive” each time.
